Active and inactive are the calls of the source. The rule behind the calls is not given here.
test: antiviral protection of cells from WNV – synthesized analogs, SAR follow-up (AID 2238); conditions: West Nile virus CPE inhibition in cells; max CPE inhibition: measured here: maximum CPE inhibition observed, at 40 µM, stronger effect = higher value unless noted; series mostly up to 40 µM; CPE inhibition: at the top concentration

| SMILES | max CPE inhibition | CPE inhibition |
| --- | --- | --- |
| O=C(Nc1nc(-c2ccc(Cl)cc2)cs1)c1ccc(I)cc1 | 0.78% | 0.78% (inactive) |
| Cc1cccc2c1-c1sc(C(=O)NCCCN3CCCC(C)C3)cc1CO2 (configuration not stated) | 12.1% [measured here: maximum CPE inhibition observed, at 10 µM, stronger effect = higher value] | -1.09% (inactive) |
| COc1ccc(-c2csc(N(CCCN(C)C)C(=O)c3ccccc3C)n2)cc1 | 60.8% [measured here: maximum CPE inhibition observed, at 80 µM, stronger effect = higher value] |  |
| Cc1cccc2c1-c1sc(C(=O)NCCCN3CCC(C)CC3)cc1CO2 | 30.6% [measured here: maximum CPE inhibition observed, at 10 µM, stronger effect = higher value] |  |
| OC1c2cc(Br)ccc2N=C2CCCN21 (configuration not stated) | 79.7% |  |
| CCOC(=O)C1(Cc2ccccc2C(F)(F)F)CCN(C2CCN(C(C)C)CC2)CC1 | 59.8% |  |
| O=C(CSc1nc2ccccc2c(=O)n1-c1ccc(F)cc1)Nc1ccc2c(c1)OCCO2 | 2.5% | 2.33% (inactive) |
| O=c1c2cc([N+](=O)[O-])ccc2nc2n1CCC2 | 0.23% [measured here: maximum CPE inhibition observed, at 1.25 µM, stronger effect = higher value] | -0.47% (inactive) |
| O=C(CSc1nc2ccccc2c(=O)n1-c1ccc(Cl)c(Cl)c1)Nc1ccc2c(c1)CCC2 | 63.1% |  |
| O=C(CSc1nc2ccccc2c(=O)n1-c1ccccc1)Nc1ccc2c(c1)CCC2 | 72% |  |
| CCN(CC)CCCNC(=S)N1CCN(c2nc(-c3ccccc3)cs2)CC1 | 76% [measured here: maximum CPE inhibition observed, at 20 µM, stronger effect = higher value] |  |
| CN(C)CCCN1c2ccc([N+](=O)[O-])cc2CCc2cc([N+](=O)[O-])ccc21 | 80.3% [measured here: maximum CPE inhibition observed, at 20 µM, stronger effect = higher value] |  |
| CC1CC(C)CN(CCCNC(=O)c2cc3c(s2)-c2ccccc2OC3)C1 (configuration not stated) | 41.1% [measured here: maximum CPE inhibition observed, at 20 µM, stronger effect = higher value] |  |
| CN(C)CCCNC(=S)N1CCN(c2nc(-c3ccccc3)cs2)CC1 | 55.7% [measured here: maximum CPE inhibition observed, at 20 µM, stronger effect = higher value] |  |
| Brc1ccc2c(c1)CN1CCCC1=N2 | 54.9% |  |
| COc1ccc(-c2csc(N(CCCN(C)C)C(=O)c3ccccc3Cl)n2)cc1 | 69.5% |  |
| O=C(Nc1nc(-c2ccccc2)cs1)c1ccccc1Cl | 0.47% [measured here: maximum CPE inhibition observed, at 0.16 µM, stronger effect = higher value] | 0.31% (inactive) |
| O=C(CSc1nc2ccccc2c(=O)n1-c1ccccc1F)Nc1ccc2c(c1)CCC2 | 71.6% [measured here: maximum CPE inhibition observed, at 20 µM, stronger effect = higher value] |  |
| Oc1ccccc1C(Nc1nccs1)c1ccc2cccnc2c1O (configuration not stated) | 8.25% [measured here: maximum CPE inhibition observed, at 5 µM, stronger effect = higher value] | 7.7% (inactive) |
| COc1cccc(NC(=O)CSc2nc3ccccc3c(=O)n2-c2ccc(F)cc2)c1 | 1.33% | 1.01% (inactive) |
| CC1CCN(CCCNC(=O)c2cc3c(s2)-c2ccccc2OC3)CC1 | 73.1% [measured here: maximum CPE inhibition observed, at 20 µM, stronger effect = higher value] |  |
| CC(=O)Nc1ccc2nc3n(c(=O)c2c1)CCC3 | 2.33% | 2.3% (inactive) |
| CC1CCCC(C)N1CCCNC(=O)c1cc2c(s1)-c1ccccc1OC2 (configuration not stated) | 77% [measured here: maximum CPE inhibition observed, at 10 µM, stronger effect = higher value] |  |
| O=C(CSc1nc2ccccc2c(=O)n1-c1ccc(F)cc1F)Nc1ccc(N2CCOCC2)cc1 | 58% [measured here: maximum CPE inhibition observed, at 80 µM, stronger effect = higher value] |  |

Source: PubChem BioAssay AID2238 (Southern Research Specialized Biocontainment Screening …, 2010)
